This is part of a sample that, as a whole, favours compounds with a hit. Of some 83,000 tested, about 20% had one in any assay.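 48-hour exposure, single concentration, 96-well plates; percent growth endpoint where 0 means no net growth. Active: below 10.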 A number with no mark means an inactive call. The source made the active and inactive calls.
Legend:
Test in all cases: NCI-60 one-dose screen, 48 h (100 = growth as untreated, 0 = no growth, -100 = all killed)
Conditions in all cases: 10 µM unless noted
BT-549 breast = test system: BT-549 breast
MDA-MB-435 melanoma = test system: MDA-MB-435 melanoma
SW-620 colon = test system: SW-620 colon
MCF7 breast = test system: MCF7 breast
HCT-116 colon = test system: HCT-116 colon
HCC-2998 colon = test system: HCC-2998 colon
KM12 colon = test system: KM12 colon

Row | SMILES | growth (BT-549 breast) | growth (MDA-MB-435 melanoma) | growth (SW-620 colon) | growth (MCF7 breast) | growth (HCT-116 colon) | growth (HCC-2998 colon) | growth (KM12 colon)
1 | Cc1[nH]nc2ncc(C#Cc3cncc(C(=O)Nc4ccc(CN5CCN(C)CC5)c(C(F)(F)F)c4)c3)cc12 | 64.5% | 13.1% | 4.05% (active) | 43.8% | 8.54% (active) | 44.4% | –
2 | Clc1ccc2c(NCCCn3ccnc3)c3oc4ccccc4c3nc2c1 | 81.2% | 32.2% | 21.5% | 18.2% | 14% | – | –
3 | Cc1nc(-c2cc3ccccc3oc2=O)ccc1C(=O)/C=C/c1ccc(N2CCOCC2)cc1 | 76.9% | -21.1% (active) | 83.5% | 51.6% | 89.1% | – | –
4 | Nc1cc(-c2c[nH]c3ccc(F)cc23)nc2cc(-c3c[nH]c4ccc(F)cc34)nn12 | 103% | 64.2% | 4.64% (active) | 37% | 31.9% | 72.5% | –
5 | OC1CCN(CCCOc2c3ccc(Cl)cc3nc3c2oc2ccc(Cl)cc23)CC1 | 46.6% | -70.4% (active) | -82.6% (active) | -79.7% (active) | 12.3% | 36.8% | –
6 | OC1CCN(CCCOc2c3ccccc3nc3c2oc2ccc(Cl)cc23)CC1 | 57.1% | -40.6% (active) | 2.39% (active) | 2.99% (active) | 15.9% | 21.9% | –
7 | COc1cccc(-c2nn(-c3ccccc3)cc2-c2ccnc(N3CCN(C(=O)c4ccccc4)CC3)c2)c1 | 91.4% | 17% | 72.1% | 85.5% | 73.3% | 113% | –
8 | Nc1c(C(=O)Nc2ccc(Cl)cc2)sc2nc(-c3cnccn3)cc(-c3cccs3)c12 | 65.3% | 77.5% | 66.3% | 55.3% | 41.6% | 104% | –
9 | CC(C)(O)c1cncc(-c2ccc3ncnc(N4CCc5cc(F)c(Cl)cc54)c3c2)c1 | -7.34% (active) | 17.1% | 40.1% | 10.8% | 30.1% | 34.2% | –
10 | N[C@@H](Cc1cn(-c2ccnc3ccccc23)nn1)C(=O)O | 118% | 106% | 104% | 101% | 104% | – | –
11 | N#Cc1ccc(/C=N/NC(=O)c2[nH]c3ccc(Br)cc3c2-c2ccccc2)s1 | -11.4% (active) | 1.78% (active) | 22.9% | 5.58% (active) | -18.9% (active) | 21.8% | –
12 | COc1cccc(OC)c1-c1nnn(C)c1C(=S)N1CCN(c2ccc([N+](=O)[O-])cc2Cl)CC1 | 91.7% | 102% | 101% | 85.7% | 88.2% | 96.7% | –
13 | O=C1Nc2ccccc2Oc2ccc(S(=O)(=O)CC3CO3)cc21 (configuration not stated) | 25% | 46.3% | 17.9% | 18.1% | 46.3% | 71.9% | –
14 | CC(=O)c1ccc(Nc2nc(SC(C)C)nc(-c3ccccc3)c2C#N)cc1 | 118% | 102% | 98.6% | 90.6% | 97.5% | 123% | –
15 | O=c1/c(=C\c2ccc(-c3ccccc3)o2)sc2nc(-c3ccccc3)nn12 | 119% | 101% | 104% | 99.1% | 103% | – | –
16 | NS(=O)(=O)c1cccc(Nc2nc(SCC(=O)c3ccc([N+](=O)[O-])cc3)nc3ccccc23)c1 | -4.45% (active) | 51.3% | 69.2% | 11.7% | 36.8% | 54.3% | –
17 | COc1cc2cc(Oc3ccc(NC(=O)c4cccc(C(F)(F)F)c4)cc3)c(C)nc2cc1OCCN1CCCCC1 | 98.7% | -86.6% (active) | -71.7% (active) | 12.7% | 0.649% (active) | -17.7% (active) | –
18 | COc1cccc(-c2nn(-c3ccccc3)cc2-c2ccnc(N3CCN(C(=O)Nc4ccc(F)cc4)CC3)c2)c1 | 45.8% | 49.9% | 74.1% | 57.7% | 54.9% | 95.4% | –
19 | Cc1cccc(/C=C/c2nn3c(-c4ccco4)nnc3s2)c1 | 90.8% | 95.8% | 101% | 78.5% | 106% | 95% | –
20 | N[C@@H](Cc1cn(-c2c3ccccc3nc3ccccc23)nn1)C(=O)O | 117% | 104% | 105% | 73.9% | 106% | 117% | –

Row | SMILES | growth (BT-549 breast) | growth (MDA-MB-435 melanoma) | growth (SW-620 colon) | growth (MCF7 breast) | growth (HCT-116 colon) | growth (HCC-2998 colon) | growth (KM12 colon)
21 | Cc1ccc(CNS(=O)(=O)/N=C2\NC(=O)NC2=C(Cl)Cl)cc1 | -8.68% (active) | 47.7% | 32.4% | 17.2% | 9.17% (active) | – | –
22 | O=C(N/N=C/c1ccc([N+](=O)[O-])s1)c1[nH]c2ccc(Br)cc2c1-c1ccccc1 | -19% (active) | -35.3% (active) | 3.34% (active) | 7.64% (active) | -7.92% (active) | 0.797% (active) | –
23 | CC(=O)Oc1ccccc1C(=O)Nc1ccc(C(=O)/C=C/c2cccs2)cc1 | 99.2% | 97.8% | 107% | 93% | 108% | – | –
24 | COc1cc(/C=C/C(=O)c2ccc(C(F)(F)F)cc2)ccc1Oc1nc(NCCO)nc(N2CCOCC2)n1 | 92.9% | 78.9% | -3.75% (active) | 17% | -18.5% (active) | 104% | –
25 | O=C1C2=C(C(=O)c3c(O)cccc31)C(c1ccco1)c1sc(=O)[nH]c1S2 (configuration not stated) | -96.8% (active) | -45.3% (active) | 13% | -14.2% (active) | -2.88% (active) | 4.16% (active) | –
26 | O=C(CCN1C(=O)/C(=C/c2ccccc2)SC1=S)N1CCOCC1 | 104% | 81.9% | 79% | 40.9% | 89.6% | 112% | –
27 | c1ccc(CNc2ncnc3ccc(-c4cnc5[nH]ncc5c4)cc23)cc1 | 62.2% | 86.9% | 72.9% | 30.3% | 80.1% | 83.6% | –
28 | CC1=C(C)C(=O)C(Nc2cccc(C(F)(F)F)c2)=C(Cl)C1=O | 121% | 98.5% | 17.1% | 35.4% | 33.9% | – | –
29 | CCN(CC)c1ccc(C=O)c(OCc2cn(CC(=O)Nc3ccc(Cl)cc3)nn2)c1 | 81.4% | 79.8% | 85.6% | 52.9% | 47.3% | 86.1% | –
30 | COc1ccc2[nH]cc(-c3cc(N)n4nc(-c5c[nH]c6ccc(OC)cc56)cc4n3)c2c1 | 105% | -81.4% (active) | -16% (active) | 2.38% (active) | -88.2% (active) | – | –
31 | NS(=O)(=O)c1ccc(Nc2nc(SCC(=O)c3ccc(Cl)cc3)nc3ccccc23)cc1 | 112% | 97.5% | 93.3% | 83% | 101% | 123% | –
32 | CC(C)(C)OC(=O)N1C(=O)c2c(c3c4ccccc4[nH]c3c3ccc4ccccc4c23)C1=O | 61.7% | 40.3% | 57.2% | 34.5% | 58.8% | 82.6% | –
33 | O=C1[C@H]2Cc3c([nH]c4ccccc34)[C@@H](c3ccc(Br)cc3)N2C(=O)CN1C1CCN(Cc2ccccc2)CC1 | 93.4% | 36.9% | 33.5% | 6.48% (active) | 9.04% (active) | – | –
34 | CCOC(=O)c1c(NC(=O)c2cccc(C(F)(F)F)c2)sc2cc(O)ccc12 | 89.7% | 104% | 103% | 46.6% | 91.7% | – | –
35 | Cc1sc2c(c1C)c(=O)nc1c(-c3nc(-c4ccc(F)cc4)no3)n[nH]n12 | 102% | 105% | 111% | 89.7% | 103% | – | –
36 | CNC(=O)c1cc(-c2ccc(NC(=O)Nc3ccc(N4CCOCC4)c(C(F)(F)F)c3)cc2)nc2cccnc12 | 84.8% | 72.6% | 72.3% | 12.3% | 52.3% | 79.9% | –
37 | COc1ccc([C@@H]2c3[nH]c4ccccc4c3CC3C(=O)N(C4CCN(Cc5c(F)cccc5F)CC4)CC(=O)N32)c(OC)c1 (some centres not stated) | 30.4% [5.26 µM] | 60% [5.26 µM] | 64.6% [5.26 µM] | 42.4% [5.26 µM] | -15.2% [5.26 µM] (active) | – | –
38 | Clc1ccc2oc3c(NCCCn4ccnc4)c4ccccc4nc3c2c1 | 76.9% | 26.7% | 16.9% | 8.8% (active) | 11.2% | – | –
39 | O=C(CN1C(=O)/C(=C/c2ccccc2)SC1=S)N1CCOCC1 | 97.5% | 96.2% | 87.2% | 80.8% | 98.3% | 112% | 100%
